HCMV antiviral – inhibitors of human cytomegalovirus | HFF cells, HCMV-luciferase reporter, 72 h; hits give low values | activity change, negative = inhibition, % at 57.5 µM | hit rate 4.5% among 410,000; in the data active = activity change below about -60%; inconclusive = no clear call, values can overlap the other calls; inactive = above about -39%
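Luciferase read-out from HCMV-luciferase-infected HFFs (MOI 1 PFU/cell) 72 h post infection at 37C; compounds added after 16 h cell attachment; activity normalized between buffer-only basal and Salinomycin (10uM) inhibitor controls.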
FMDV inh – antivirals against foot and mouth disease virus | AID 1159524 | Potency, µM (titrated, usually from 57.9 µM), inactives show at the highest dose activity change, negative = inhibition, hits mostly inhibitors | FMDV antiviral cell-based qHTS | hit rate 1.2% among 410,000; calls by dose curve; tested in HEK293T cells; note: read-out not given here; potency is the fitted concentration of half-maximal effect; nearly all actives have a fitted effect of over 45% in size
Marburg entry inh – blocks Marburg virus binding to or entry into cells | Marburg virus pseudotyped entry inhibition, cell reporter | Potency, µM (titrated, usually from 37.8 µM), inactives show top-dose activity change, negative = inhibition, most hits filed as inhibitors | hit rate 1.8% among 300,000 | AID 540276; calls by dose curve; tested in HEK293 cells; note: potency is the fitted concentration of half-maximal effect
HCV inh – inhibitors of hepatitis C virus infection. AID 651820. Huh7.5.1 HCVcc-Cre infection, luciferase reporter, 44 h. Potency, µM (highest dose often 41.8 µM), for the others: top-dose activity change, negative = inhibition, usual class: inhibitors. hit rate 3.4% among 340,000; active = well fitted inhibition curve with a large enough effect; inconclusive = small, poorly fitted or top-dose-only effect, or another doubt; inactive = no such curve, though single readings can be large or run the other way; note: potency is the fitted concentration of half-maximal effect
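Antiviral activity was scored by luciferase reporter output from cells infected with HCVcc-Cre (~0.5 moi) in presence of compound, 44 h infection period, cells seeded 1,000/well 4 h prior.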
Lassa entry inh – Lassa virus entry inhibition; Potency, µM (doses to about 37.9 µM), inactives show at the highest dose activity change, negative = inhibition, usual class: inhibitors; Lassa virus pseudotype entry inhibition, cell reporter; hit rate 1.2% among 300,000; calls by dose curve; tested in HEK293 cells; note: potency is the fitted concentration of half-maximal effect; nearly all actives have a fitted effect of over 50% in size
* hit, by the source's call; ? = inconclusive; nt = no result given; ! = not active in a repeat; [ ] = another dose, or the depositor's remark. Hits are enriched below; roughly 7.9% of the tested compounds scored in any of these assays. % is set by controls: 0 for no effect and ±100 for the full control effect.

SMILES | HCMV antiviral | FMDV inh | Marburg entry inh | HCV inh | Lassa entry inh
COc1ccc(C(=O)Nc2ccc(C3(C#N)CCCC3)cc2)cc1 | -75.3* | 16.4% | 11.3%[14.2 µM] | 5.62µM* | ?
COc1ccc(OC)c(NS(=O)(=O)c2ccc3[nH]c(=O)[nH]c3c2)c1 | -102.5* | -18.1% | nt | nt | nt
CN1CCCC(C#CC(O)(c2ccccc2)c2ccccc2)C1 (configuration not stated) | 35.0 | -22.0% | 19.1%[46.1 µM] | 17.1% | 3.9%
CCc1ccc(-c2[nH]nc3nc(-c4ccc(OC)cc4)cc(C(=O)NCCc4ccc(OC)c(OC)c4)c23)cc1 | -91.4* | ? | nt | nt | 7.8%[46.1 µM]
Cc1ccc2onc(CC(=O)Nc3cc(F)ccc3F)c2c1 | 35.9 | 15.9% | nt | nt | 2.1%[46.1 µM]
Cc1ccc(S(=O)(=O)NCCc2cn3ccsc3n2)cc1 | -30.3 | 0.1% | nt | nt | 12.2%[46.1 µM]
COc1ccc(OC)c(N2C(=O)CC(Cc3ccc(Cl)cc3)C2=O)c1 (configuration not stated) | -4.6 | ? | 13.4% | -0.4% | -26.1%
CCOc1ccc(NC(=O)c2cnsn2)cc1 | 72.8 | -16.1% | 8.91µM* | 4.1% | ?
CCCn1c(N)c(C(=O)CSc2nnc(Cc3ccccc3)o2)c(=O)n(C)c1=O | -32.3 | ? | ? | 10µM* | ?
O=C(O)/C=C/C(=O)c1c(-c2ccccc2)[nH]c2ccccc12 | 0.8 | ? | nt | 2.6% | nt
CN(Cc1ccc(OC(F)F)cc1)C(=O)c1cccc(S(=O)(=O)N2CCN(c3ccccc3)CC2)c1 | -62.9* | 20µM* | nt | 5.01µM* | nt
COCCSc1nnc(NC(=O)COc2ccc3c(c2)OCO3)s1 | -8.9 | 14.4% | 13.3%[46.1 µM] | -0.5% | nt
NC(=O)C1CCN(c2nc(-c3ccc(F)cc3)cs2)CC1 | -6.5 | -16.2% | nt | nt | nt
O=C(O)c1cc([N+](=O)[O-])c(Sc2nc3ccccc3[nH]2)c([N+](=O)[O-])c1 | 81.7 | -7.4% | nt | 6.5% | nt
CCC(=C(c1ccc(OC)cc1)c1ccc(OC)cc1)c1cn(CC(O)CN2CCN(C)CC2)c2ccccc12 (configuration not stated) | -22.4 | -21.0% | ? | 11.2µM* | -18.1%
c1ccc2[nH]c(CCCCCc3nc4ccccc4[nH]3)nc2c1 | -21.2 | -6.6% | nt | nt | nt
Cc1cc(NC(=O)c2ccno2)no1 | 1.6 | -24.0% | nt | 6.2% | nt
CCN(CC)CCCNC(=O)c1cc(Nc2ccc(OC)cc2OC)nc2ccccc12 | 51.1 | -17.5% | nt | -27.0% | nt
Cc1ccc(NC(NC(=O)c2cccnc2)C(Cl)(Cl)Cl)cc1 (configuration not stated) | 10.3 | ? | 15.8µM* | 1.7% | -0.2%
CCCNC(=O)C(=O)NCC(c1ccc2c(c1)OCO2)N1CCOCC1 (configuration not stated) | 0.0 | 2.1% | nt | nt | 9.4%[46.1 µM]
Cc1ccc2[nH]c(CN3CCC(CO)(CC4CCCCO4)CC3)c(C)c2c1 (configuration not stated) | -69.9* | -20.5% | ? | -15.2% | 5.01µM*
O=C(C1CCCN(S(=O)(=O)c2cccc3nsnc23)C1)N1CCN(c2ccccc2Cl)CC1 (configuration not stated) | -13.1 | 25.1µM* | 3.98µM* | nt | ?
Cc1ccc(NC(=O)CSc2nc3ccc(NC(=O)c4cccs4)cc3s2)c(C)c1 | 10.9 | 15.7% | ? | nt | -10.0%[46.1 µM]
Cc1ccc(N2C(=O)CS/C2=C(\C(Cl)=C(Cl)Cl)[N+](=O)[O-])cc1 | -31.5 | nt | -9.7% | -17.9% | 11.3%
CNS(=O)(=O)c1cccc(C(=O)OCC(=O)c2c(N)n(C)c(=O)n(C)c2=O)c1 | -13.8 | 14.7% | 9.7%[46.1 µM] | ? | -16.0%
SMILES | HCMV antiviral | FMDV inh | Marburg entry inh | HCV inh | Lassa entry inh
Cc1cc(C)c(-c2csc(Cc3nc(-c4cc5ccccc5oc4=O)cs3)n2)cc1C | -65.4* | ? | ? | ? | -12.2%
Cc1c(C(=O)N2CCCCCC2)sc2ncnc(NCC3CCCO3)c12 (configuration not stated) | nt | 6.2% | nt | nt | nt
Cc1csc(NC(=O)c2ccc3nc[nH]c3c2)n1 | 140.1 | 2.8% | ? | -10.2% | ?
CSc1nc(NCC(C)O)c2c3c(sc2n1)CN(C)CC3 (configuration not stated) | -11.6 | -4.3% | nt | -14.3% | nt
CC(C)C[C@@H](CN1CCCC1CN1C(=S)NC[C@@H]1Cc1ccc(O)cc1)N1C[C@H](Cc2ccccc2)N(CC2CCCCCC2)C1=S (some centres not stated) | -15.0 | 0.0% | nt | ? | nt
COc1ccc(NC(=S)N(CCN2CCOCC2)C2CCN(C(C)=O)CC2)cc1Cl | ? | 8.6% | 1.1%[46.1 µM] | 6.5% | 28.8%[46.1 µM]
N#C/C(=C(/O)CCl)c1nc2ccccc2[nH]1 | -70.0* | 35.5µM* | ? | ? | ?
COc1ccc(-c2csc(N3CCC(C(N)=O)(N4CCCCC4)CC3)n2)cc1 | -81.0* | nt | -37.8% | ? | 23.1µM*
c1ccc2c(c1)C1=NCCN1c1ccccc1-2 | -102.8* | -18.4% | nt | nt | nt
